# Laboratory results from PMC7862700, “An all-to-all approach to the identification of sequence-specific readers for epigenetic DNA modifications on cytosine”.
# What was measured:
# Test in all cases: DAPPL (digital affinity profiling via proximity ligation, sequencing); 10 mM Tris-HCl pH 7.5, 50 mM NaCl, 1 mM DTT, 4% glycerol, room temperature, 30 min; GST-TFs on glutathione beads, 16-mer random dsDNA library, 0.1% formaldehyde crosslink after washing; high values mean tight binding
# [1] = target: T1, FEV (Homo sapiens, UniProt Q99581 1-238); details: protein: recombinant; tags: N-terminal GST; dsDNA, one strand shown
# T1 sequence: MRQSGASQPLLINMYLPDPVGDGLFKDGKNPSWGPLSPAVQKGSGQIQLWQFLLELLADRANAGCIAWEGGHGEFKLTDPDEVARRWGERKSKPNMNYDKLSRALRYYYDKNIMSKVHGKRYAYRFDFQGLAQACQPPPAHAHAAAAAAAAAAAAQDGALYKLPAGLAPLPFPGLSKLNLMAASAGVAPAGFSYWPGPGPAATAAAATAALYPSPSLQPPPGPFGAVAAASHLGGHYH
# Outline: (§1)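 Binding signal is given per hexamer as its read frequency for a factor divided by its frequency in the tag-only sample. GST-fused human transcription factors were expressed in yeast, captured on glutathione beads, barcoded with DNA and pooled with that sample, then incubated with 200 nmole of a 16-mer random double-stranded DNA library in Tris/NaCl/DTT/glycerol buffer for 30 min at room temperature. The pools were then washed, crosslinked, proximity-ligated, amplified by PCR and sequenced on an Illumina NextSeq500.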
# [2] = target: ETV5 (Homo sapiens, UniProt P41161 1-510); details: protein: recombinant; tags: N-terminal GST; dsDNA, one strand shown
# Outline: as §1
# [3] = target: HSF1 (Homo sapiens, UniProt Q00613 1-529); details: protein: recombinant; tags: N-terminal GST; chain copies: 3; dsDNA, one strand shown
# Outline: as §1
# [4] = target: T2, SPIC (Homo sapiens, UniProt Q8N5J4 1-248); details: protein: recombinant; tags: N-terminal GST; dsDNA, one strand shown
# T2 sequence: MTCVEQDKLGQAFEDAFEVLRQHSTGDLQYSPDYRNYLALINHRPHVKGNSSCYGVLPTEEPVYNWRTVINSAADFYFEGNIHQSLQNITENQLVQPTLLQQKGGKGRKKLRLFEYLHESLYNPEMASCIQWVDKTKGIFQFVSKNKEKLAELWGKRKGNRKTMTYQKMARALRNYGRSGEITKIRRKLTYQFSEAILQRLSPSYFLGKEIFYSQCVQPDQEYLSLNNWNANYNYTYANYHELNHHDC
# Outline: as §1
# [5] = target: ELF4 (Homo sapiens, UniProt Q99607 1-663); details: protein: recombinant; tags: N-terminal GST; dsDNA, one strand shown
# Outline: as §1
# [6] = target: T3, ELK4 (Homo sapiens, UniProt P28324-2 1-405); details: protein: recombinant; tags: N-terminal GST; dsDNA, one strand shown
# T3 sequence: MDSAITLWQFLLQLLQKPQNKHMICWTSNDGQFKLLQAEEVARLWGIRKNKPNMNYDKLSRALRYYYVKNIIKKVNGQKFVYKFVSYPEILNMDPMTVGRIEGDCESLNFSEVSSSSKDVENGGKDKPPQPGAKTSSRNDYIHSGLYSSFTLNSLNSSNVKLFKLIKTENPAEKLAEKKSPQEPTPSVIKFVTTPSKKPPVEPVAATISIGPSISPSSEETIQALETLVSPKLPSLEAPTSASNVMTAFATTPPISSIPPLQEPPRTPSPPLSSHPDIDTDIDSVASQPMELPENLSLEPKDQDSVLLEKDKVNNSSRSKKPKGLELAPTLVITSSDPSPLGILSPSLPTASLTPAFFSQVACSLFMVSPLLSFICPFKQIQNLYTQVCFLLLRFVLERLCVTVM
# Outline: as §1
# [7] = target: T4, ETV2 (Homo sapiens, UniProt O00321 1-342); details: protein: recombinant; tags: N-terminal GST; dsDNA, one strand shown
# T4 sequence: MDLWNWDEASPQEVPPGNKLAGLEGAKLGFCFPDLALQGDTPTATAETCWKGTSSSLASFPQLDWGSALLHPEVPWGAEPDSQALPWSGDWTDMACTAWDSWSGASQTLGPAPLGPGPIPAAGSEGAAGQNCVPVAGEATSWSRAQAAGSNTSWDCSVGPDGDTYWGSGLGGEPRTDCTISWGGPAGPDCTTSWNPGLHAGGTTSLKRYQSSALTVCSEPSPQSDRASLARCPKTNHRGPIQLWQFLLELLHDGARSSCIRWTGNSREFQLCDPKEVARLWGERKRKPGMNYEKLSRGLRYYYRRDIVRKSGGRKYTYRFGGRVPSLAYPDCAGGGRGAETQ
# Outline: as §1
# [8] = target: T5, ELF3 (Homo sapiens, UniProt P78545 1-371); details: protein: recombinant; tags: N-terminal GST; dsDNA, one strand shown
# T5 sequence: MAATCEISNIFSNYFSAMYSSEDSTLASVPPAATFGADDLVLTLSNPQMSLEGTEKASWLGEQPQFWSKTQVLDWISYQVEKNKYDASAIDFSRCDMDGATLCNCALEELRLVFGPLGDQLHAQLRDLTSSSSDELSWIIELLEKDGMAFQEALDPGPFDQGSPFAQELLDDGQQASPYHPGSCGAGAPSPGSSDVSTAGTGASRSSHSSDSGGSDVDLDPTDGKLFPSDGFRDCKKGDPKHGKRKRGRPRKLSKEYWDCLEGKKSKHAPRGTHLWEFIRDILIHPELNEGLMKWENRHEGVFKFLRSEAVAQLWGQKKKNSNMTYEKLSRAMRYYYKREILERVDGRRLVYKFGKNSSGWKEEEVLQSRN
# Outline: as §1
# [9] = target: CRX (Homo sapiens, UniProt O43186 1-299); details: protein: recombinant; tags: N-terminal GST; dsDNA, one strand shown
# Outline: as §1
# [10] = target: ETV1 (Homo sapiens, UniProt P50549 1-477); details: protein: recombinant; tags: N-terminal GST; dsDNA, one strand shown
# Outline: as §1
# [11] = target: T6, ERF (Homo sapiens, UniProt P50548 1-548); details: protein: recombinant; tags: N-terminal GST; dsDNA, one strand shown
# T6 sequence: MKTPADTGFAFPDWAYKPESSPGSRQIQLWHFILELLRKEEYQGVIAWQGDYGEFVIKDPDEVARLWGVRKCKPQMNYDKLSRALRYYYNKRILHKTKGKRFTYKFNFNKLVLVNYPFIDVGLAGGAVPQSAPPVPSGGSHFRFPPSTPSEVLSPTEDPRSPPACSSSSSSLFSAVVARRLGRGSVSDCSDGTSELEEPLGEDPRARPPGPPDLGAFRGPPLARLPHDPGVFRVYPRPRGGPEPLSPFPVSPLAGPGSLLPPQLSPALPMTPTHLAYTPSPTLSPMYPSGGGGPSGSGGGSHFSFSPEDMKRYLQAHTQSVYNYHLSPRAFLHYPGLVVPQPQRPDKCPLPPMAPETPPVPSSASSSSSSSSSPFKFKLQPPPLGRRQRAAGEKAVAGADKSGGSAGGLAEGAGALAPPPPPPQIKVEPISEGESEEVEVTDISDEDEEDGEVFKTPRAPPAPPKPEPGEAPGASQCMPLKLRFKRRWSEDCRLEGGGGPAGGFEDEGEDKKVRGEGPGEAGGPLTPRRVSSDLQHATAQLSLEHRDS
# Outline: as §1
# [12] = target: T7, ETV3L (Homo sapiens, UniProt Q6ZN32 1-361); details: protein: recombinant; tags: N-terminal GST; dsDNA, one strand shown
# T7 sequence: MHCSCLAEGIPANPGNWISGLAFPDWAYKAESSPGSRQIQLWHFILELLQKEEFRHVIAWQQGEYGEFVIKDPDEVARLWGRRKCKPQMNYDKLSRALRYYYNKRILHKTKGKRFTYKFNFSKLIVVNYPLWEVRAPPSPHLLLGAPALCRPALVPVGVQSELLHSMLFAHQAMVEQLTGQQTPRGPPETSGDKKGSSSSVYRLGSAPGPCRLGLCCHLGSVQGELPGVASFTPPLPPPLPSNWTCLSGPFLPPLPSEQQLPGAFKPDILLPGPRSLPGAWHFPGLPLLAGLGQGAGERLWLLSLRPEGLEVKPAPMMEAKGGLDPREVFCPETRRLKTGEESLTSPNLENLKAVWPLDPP
# Outline: as §1
# [13] = target: T8, ETS2 (Homo sapiens, UniProt P15036 1-469); details: protein: recombinant; tags: N-terminal GST; dsDNA, one strand shown
# T8 sequence: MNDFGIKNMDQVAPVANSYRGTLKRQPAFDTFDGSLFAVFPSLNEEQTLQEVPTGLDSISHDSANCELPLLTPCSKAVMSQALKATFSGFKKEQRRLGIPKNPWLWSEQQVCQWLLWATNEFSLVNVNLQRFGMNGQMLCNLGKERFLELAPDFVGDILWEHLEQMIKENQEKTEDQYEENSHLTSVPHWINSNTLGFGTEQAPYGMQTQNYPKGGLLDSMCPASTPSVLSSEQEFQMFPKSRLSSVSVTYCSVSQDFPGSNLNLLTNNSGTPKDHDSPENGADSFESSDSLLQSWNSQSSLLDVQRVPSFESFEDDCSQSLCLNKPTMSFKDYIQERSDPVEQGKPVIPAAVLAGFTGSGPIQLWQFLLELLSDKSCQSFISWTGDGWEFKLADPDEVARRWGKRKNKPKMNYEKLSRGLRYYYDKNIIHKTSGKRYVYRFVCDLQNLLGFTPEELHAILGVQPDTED
# Outline: as §1
# [14] = target: T9, SPDEF (Homo sapiens, UniProt O95238 1-335); details: protein: recombinant; tags: N-terminal GST; dsDNA, one strand shown
# T9 sequence: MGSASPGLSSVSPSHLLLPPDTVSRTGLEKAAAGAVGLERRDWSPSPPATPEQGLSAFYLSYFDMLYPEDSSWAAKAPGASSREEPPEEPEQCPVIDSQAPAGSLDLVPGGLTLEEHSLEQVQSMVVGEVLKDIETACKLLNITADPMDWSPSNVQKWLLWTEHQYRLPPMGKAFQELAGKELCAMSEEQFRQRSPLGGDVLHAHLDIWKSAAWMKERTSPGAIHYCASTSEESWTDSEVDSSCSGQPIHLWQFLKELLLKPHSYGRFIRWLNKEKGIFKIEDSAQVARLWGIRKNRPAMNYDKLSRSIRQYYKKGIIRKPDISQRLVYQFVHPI
# Outline: as §1
# [15] = target: T10, ETV7 (Homo sapiens, UniProt Q9Y603 1-341); details: protein: recombinant; tags: N-terminal GST; dsDNA, one strand shown
# T10 sequence: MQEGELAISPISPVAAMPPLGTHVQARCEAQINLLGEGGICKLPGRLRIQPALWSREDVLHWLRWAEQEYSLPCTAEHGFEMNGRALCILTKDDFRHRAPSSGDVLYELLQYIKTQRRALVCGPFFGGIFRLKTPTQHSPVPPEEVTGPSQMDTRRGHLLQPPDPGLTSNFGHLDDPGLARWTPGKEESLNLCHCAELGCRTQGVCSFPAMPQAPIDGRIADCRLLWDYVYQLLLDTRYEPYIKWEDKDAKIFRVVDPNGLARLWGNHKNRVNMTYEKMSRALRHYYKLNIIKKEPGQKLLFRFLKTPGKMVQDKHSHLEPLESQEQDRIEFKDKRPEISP
# Outline: as §1
# [16] = target: T11, ELF5 (Homo sapiens, UniProt Q9UKW6-2 1-255); details: protein: recombinant; tags: N-terminal GST; dsDNA, one strand shown
# T11 sequence: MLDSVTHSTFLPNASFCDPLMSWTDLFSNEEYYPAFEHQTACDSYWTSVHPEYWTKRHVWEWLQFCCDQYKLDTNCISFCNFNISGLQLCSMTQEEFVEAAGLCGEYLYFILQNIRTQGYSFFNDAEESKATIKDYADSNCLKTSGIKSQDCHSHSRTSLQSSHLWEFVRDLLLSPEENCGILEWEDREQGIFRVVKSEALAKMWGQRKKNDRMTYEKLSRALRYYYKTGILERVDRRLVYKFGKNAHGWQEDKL
# Outline: as §1
# [17] = target: T12, ETV3 (Homo sapiens, UniProt P41162-2 1-143); details: protein: recombinant; tags: N-terminal GST; dsDNA, one strand shown
# T12 sequence: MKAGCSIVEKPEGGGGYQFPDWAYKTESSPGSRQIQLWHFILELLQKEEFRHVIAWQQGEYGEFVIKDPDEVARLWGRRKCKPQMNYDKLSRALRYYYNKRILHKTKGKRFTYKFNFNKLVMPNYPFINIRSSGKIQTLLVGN
# Outline: as §1
# [18] = target: ETV6 (Homo sapiens, UniProt P41212 1-452); details: protein: recombinant; tags: N-terminal GST; dsDNA, one strand shown
# Outline: as §1
# Chain of CRX (O43186 whole entry): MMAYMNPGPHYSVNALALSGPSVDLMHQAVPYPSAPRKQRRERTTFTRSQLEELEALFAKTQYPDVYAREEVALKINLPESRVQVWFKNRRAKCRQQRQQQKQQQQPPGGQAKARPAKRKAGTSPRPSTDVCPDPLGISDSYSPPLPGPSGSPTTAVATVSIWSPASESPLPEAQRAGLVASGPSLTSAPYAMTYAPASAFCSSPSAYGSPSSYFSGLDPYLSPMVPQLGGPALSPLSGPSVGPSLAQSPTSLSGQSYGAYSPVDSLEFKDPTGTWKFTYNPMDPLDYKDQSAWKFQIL
# Chain of ELF4 (Q99607 whole entry): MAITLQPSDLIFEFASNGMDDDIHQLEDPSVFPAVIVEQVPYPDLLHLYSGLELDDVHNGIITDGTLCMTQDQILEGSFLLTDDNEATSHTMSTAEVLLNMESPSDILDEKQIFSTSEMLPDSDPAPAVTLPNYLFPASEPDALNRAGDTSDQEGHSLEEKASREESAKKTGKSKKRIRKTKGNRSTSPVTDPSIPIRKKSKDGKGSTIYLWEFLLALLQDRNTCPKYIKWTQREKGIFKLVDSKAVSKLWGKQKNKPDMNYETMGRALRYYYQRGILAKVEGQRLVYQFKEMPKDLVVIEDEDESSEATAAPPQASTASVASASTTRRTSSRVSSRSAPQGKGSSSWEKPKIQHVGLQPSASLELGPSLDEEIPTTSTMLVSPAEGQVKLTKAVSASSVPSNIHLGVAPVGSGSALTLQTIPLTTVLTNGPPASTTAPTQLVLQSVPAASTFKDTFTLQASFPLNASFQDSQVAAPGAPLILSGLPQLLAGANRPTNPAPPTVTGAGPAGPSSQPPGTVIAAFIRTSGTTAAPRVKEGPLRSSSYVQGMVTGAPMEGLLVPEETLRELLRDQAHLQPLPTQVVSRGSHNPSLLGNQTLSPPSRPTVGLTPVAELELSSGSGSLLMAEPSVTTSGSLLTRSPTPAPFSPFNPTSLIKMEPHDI
# Chain of HSF1 (Q00613 whole entry): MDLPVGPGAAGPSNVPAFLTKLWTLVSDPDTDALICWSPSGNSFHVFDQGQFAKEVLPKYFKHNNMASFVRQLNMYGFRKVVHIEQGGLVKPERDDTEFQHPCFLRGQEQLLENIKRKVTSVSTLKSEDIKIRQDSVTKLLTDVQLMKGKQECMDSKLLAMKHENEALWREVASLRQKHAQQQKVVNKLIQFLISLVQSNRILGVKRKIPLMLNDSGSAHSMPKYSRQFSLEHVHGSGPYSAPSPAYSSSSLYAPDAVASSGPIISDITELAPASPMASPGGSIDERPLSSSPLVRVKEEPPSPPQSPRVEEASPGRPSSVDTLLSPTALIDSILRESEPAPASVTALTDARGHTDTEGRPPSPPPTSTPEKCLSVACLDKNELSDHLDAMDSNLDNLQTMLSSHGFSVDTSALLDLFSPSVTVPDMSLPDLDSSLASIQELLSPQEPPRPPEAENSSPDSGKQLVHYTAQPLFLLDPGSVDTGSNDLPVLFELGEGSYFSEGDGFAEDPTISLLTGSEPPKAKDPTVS
# Chain of ETV1 (P50549 whole entry): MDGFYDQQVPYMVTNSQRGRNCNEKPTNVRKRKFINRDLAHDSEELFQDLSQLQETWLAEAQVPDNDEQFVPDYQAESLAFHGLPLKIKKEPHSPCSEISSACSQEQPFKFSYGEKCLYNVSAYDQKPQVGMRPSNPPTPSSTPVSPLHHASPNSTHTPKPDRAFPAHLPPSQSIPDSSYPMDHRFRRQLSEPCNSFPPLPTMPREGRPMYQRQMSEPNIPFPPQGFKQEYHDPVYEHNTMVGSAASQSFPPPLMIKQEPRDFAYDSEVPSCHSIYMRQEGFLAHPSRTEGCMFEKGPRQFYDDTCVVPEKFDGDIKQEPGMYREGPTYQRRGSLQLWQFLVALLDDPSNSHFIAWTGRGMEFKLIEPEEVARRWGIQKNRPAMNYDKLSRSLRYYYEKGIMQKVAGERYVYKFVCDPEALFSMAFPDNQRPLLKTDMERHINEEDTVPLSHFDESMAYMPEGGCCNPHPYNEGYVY
# Chain of ETV5 (P41161 whole entry): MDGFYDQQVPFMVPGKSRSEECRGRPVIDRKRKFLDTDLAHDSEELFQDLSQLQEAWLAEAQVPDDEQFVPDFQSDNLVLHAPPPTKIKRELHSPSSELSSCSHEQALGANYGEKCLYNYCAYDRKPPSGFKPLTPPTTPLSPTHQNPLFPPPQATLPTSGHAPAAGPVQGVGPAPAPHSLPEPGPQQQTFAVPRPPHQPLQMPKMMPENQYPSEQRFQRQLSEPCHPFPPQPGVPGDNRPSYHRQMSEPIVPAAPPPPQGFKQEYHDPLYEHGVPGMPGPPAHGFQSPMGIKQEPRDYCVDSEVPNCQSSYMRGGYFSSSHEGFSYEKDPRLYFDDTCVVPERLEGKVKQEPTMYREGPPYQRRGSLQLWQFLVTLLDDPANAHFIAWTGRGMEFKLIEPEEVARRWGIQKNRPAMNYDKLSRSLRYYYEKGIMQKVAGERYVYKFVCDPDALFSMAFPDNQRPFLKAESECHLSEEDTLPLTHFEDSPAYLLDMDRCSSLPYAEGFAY
# Chain of ETV6 (P41212 whole entry): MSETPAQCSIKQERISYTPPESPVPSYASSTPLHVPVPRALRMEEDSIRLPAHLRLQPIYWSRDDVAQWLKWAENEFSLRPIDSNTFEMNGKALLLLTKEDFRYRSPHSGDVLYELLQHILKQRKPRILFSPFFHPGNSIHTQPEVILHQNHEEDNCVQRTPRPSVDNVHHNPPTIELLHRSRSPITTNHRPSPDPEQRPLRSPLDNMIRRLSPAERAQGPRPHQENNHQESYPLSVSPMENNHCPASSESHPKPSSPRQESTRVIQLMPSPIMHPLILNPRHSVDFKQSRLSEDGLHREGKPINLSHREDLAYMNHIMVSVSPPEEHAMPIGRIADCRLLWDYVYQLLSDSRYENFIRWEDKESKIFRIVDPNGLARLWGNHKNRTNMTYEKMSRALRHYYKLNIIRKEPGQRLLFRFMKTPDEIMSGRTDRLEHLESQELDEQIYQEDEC
sequence,measurement,setting,value
TAGCTC,binding signal,[1],"1.19 fold enrichment (6-mer frequency, TF over GST control)"
same,binding signal,[2],"1.25 fold enrichment (6-mer frequency, TF over GST control)"
same,binding signal,[3],"1.24 fold enrichment (6-mer frequency, TF over GST control)"
same,binding signal,[4],"1.19 fold enrichment (6-mer frequency, TF over GST control)"
same,binding signal,[5],"1.22 fold enrichment (6-mer frequency, TF over GST control)"
same,binding signal,[6],"1.26 fold enrichment (6-mer frequency, TF over GST control)"
same,binding signal,[7],"1.37 fold enrichment (6-mer frequency, TF over GST control)"
same,binding signal,[8],"1.17 fold enrichment (6-mer frequency, TF over GST control)"
same,binding signal,[9],"1.46 fold enrichment (6-mer frequency, TF over GST control)"
same,binding signal,[10],"1.21 fold enrichment (6-mer frequency, TF over GST control)"
same,binding signal,[11],"1.04 fold enrichment (6-mer frequency, TF over GST control)"
same,binding signal,[12],"1.14 fold enrichment (6-mer frequency, TF over GST control)"
same,binding signal,[13],"1.21 fold enrichment (6-mer frequency, TF over GST control)"
same,binding signal,[14],"1.24 fold enrichment (6-mer frequency, TF over GST control)"
same,binding signal,[15],"1.24 fold enrichment (6-mer frequency, TF over GST control)"
same,binding signal,[16],"1.1 fold enrichment (6-mer frequency, TF over GST control)"
same,binding signal,[17],"1.17 fold enrichment (6-mer frequency, TF over GST control)"
same,binding signal,[18],"1.14 fold enrichment (6-mer frequency, TF over GST control)"
